Results from PubChem BioAssay (EPA / NIEHS).
Results filed as inconclusive are left out. Active and inactive are the calls of the source. Rule for the calls, unless noted: active = hit-call score of the fitted dose curve at least 0.9, where 1 is the maximum; inactive = score below 0.9.

What was measured:
[1] = ATG_CRE_CIS: Attagene CIS-FACTORIAL HepG2 Assay for human cAMP Responsive Element (CRE) binding protein 3 (AID 2282926); details: HepG2 CRE cis-reporter, Attagene multiplexed mRNA; actives raise or lower the signal
Procedure, shortened: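 Induced reporter mRNA from a CRE cis element, measured in HepG2 among many multiplexed units at 24 h. Detection used RT-PCR plus capillary electrophoresis of fluorescent fragments; DMSO served as negative control.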

[2] = ATG_DR4_LXR_CIS: Attagene CIS-FACTORIAL HepG2 Assay for human Liver X Receptor (LXR), DR4 submotif (AID 2282929); details: HepG2 Attagene DR4 cis-reporter, mRNA transcription; actives raise or lower the signal
Procedure, shortened: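 Cells were transfected with multiple reporter transcription units, exposed to chemicals for 24 hours, then lysed for RNA. Reporter mRNA induction was measured by RT-PCR with capillary electrophoresis detection and fitted in both directions relative to DMSO.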

[3] = molecular target: Transcription factor E2F1 (Homo sapiens) (UniProt Q01094); experiment: ATG_E2F_CIS: Attagene CIS-FACTORIAL HepG2 Assay for human E2F Transcription Factor 1 (AID 2282935); details: HepG2 Attagene cis-reporter, E2F reporter RNA transcripts; actives raise or lower the signal
Procedure, shortened: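 Liver-derived HepG2 cells expressing transfected promoter-driven reporter units received test chemical for 24 hours. Signal gains or losses were fitted bidirectionally against DMSO.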

[4] = ATG_GLI_CIS: Attagene CIS-FACTORIAL HepG2 Assay for human Zinc Finger Protein GLI1 (AID 2282945); details: HepG2, Attagene cis-factorial reporter mRNA, GLI element; actives raise or lower the signal
Procedure, shortened: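 Transiently transfected HepG2 cells report endogenous transcription factor activity via cis-element-driven reporter units. After 24 h compound exposure, reporter mRNA was measured by RT-PCR with capillary electrophoresis; bidirectional fitting against DMSO baseline.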

[5] = ATG_GRE_CIS: Attagene CIS-FACTORIAL HepG2 Assay for human Glucocorticoid Response Elements (GRE) (AID 2282947); details: HepG2 GRE cis-reporter, Attagene multiplex mRNA; actives raise or lower the signal
Procedure, shortened: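 Fluorescence intensity of reporter-specific cDNA fragments, separated by capillary electrophoresis, provides the signal. Constructs carry cis-regulating promoters in transiently transfected HepG2 liver cells; 24 h incubation; fitting is bidirectional against DMSO.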

[6] = molecular target: Hypoxia-inducible factor 1-alpha (Homo sapiens) (UniProt Q16665); experiment: ATG_HIF1a_CIS: Attagene CIS-FACTORIAL HepG2 Assay for human Hypoxia Inducible Factor 1 (HIF1A) (AID 2282951); details: HepG2 Attagene cis-factorial HIF1a reporter transcription; actives raise or lower the signal
Procedure, shortened: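 Measures endogenous transcription-factor activity through cis-regulated reporter mRNA in HepG2. Cells dosed 24 h; transcripts quantified by RT-PCR with 6-FAM-labelled products separated by capillary electrophoresis; DMSO serves as negative control.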

[7] = molecular target: Hepatocyte nuclear factor 6 (Homo sapiens) (UniProt Q9UBC0); experiment: ATG_HNF6_CIS: Attagene CIS-FACTORIAL HepG2 Assay for human Hepatocyte Nuclear Factor 6 (HNF6) (AID 2282952); details: HepG2 Attagene cis-factorial HNF6 reporter transcription; actives raise or lower the signal
Procedure, shortened: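 First, HepG2 cells were transfected with the multiplexed cis reporter library and dosed with chemical for 24 h. Next, RNA was reverse-transcribed, PCR-amplified and fluorescently labelled. Finally, HpaI-digested fragments were read by capillary electrophoresis.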

[8] = molecular target: Heat shock factor protein 1 (Homo sapiens) (UniProt Q00613); experiment: ATG_HSE_CIS: Attagene CIS-FACTORIAL HepG2 Assay for human Heat Shock Transcription Factor 1 (HSE) (AID 2282953); details: HepG2 HSE cis-reporter, Attagene RNA transcription; actives raise or lower the signal
Procedure, shortened: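 Endogenous transcription factor activity captured via cis-promoter reporter units transfected into HepG2; treatment lasted 24 h. Fluorescence intensity of reporter fragments analysed with bidirectional curve fitting, DMSO baseline.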

[9] = ATG_TA_CIS: Attagene CIS-FACTORIAL HepG2 Assay for human TA Basal Promoter (AID 2282964); details: HepG2 Attagene CIS-factorial TA basal promoter reporter; actives raise or lower the signal
Procedure, shortened: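 Fluorescence from labelled RT-PCR reporter fragments, separated by capillary electrophoresis, gives the signal. Cells: HepG2 transiently carrying multiple reporter units, 24 h chemical dosing. Gain or loss relative to DMSO.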

[10] = ATG_TCF_b_cat_CIS: Attagene CIS-FACTORIAL HepG2 Assay for human T-Cell-Factor with beta-catenin (TCF/b-cat) (AID 2282965); details: HepG2 TCF/beta-catenin cis-reporter transcription, actives raise or lower the signal
Procedure, shortened: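 HepG2 cells transiently transfected with cis-promoter-driven multiplexed reporter units; reporter mRNA measured 24 h after dosing by RT-PCR, FAM labelling, HpaI digestion and capillary electrophoresis. Bidirectional fitting relative to DMSO baseline.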

[11] = ATG_TGFb_CIS: Attagene CIS-FACTORIAL HepG2 Assay for human Transforming Growth Factor (TGF) (AID 2282967); details: HepG2 Attagene CIS TGFb reporter, mRNA transcription; actives raise or lower the signal
Procedure, shortened: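 Bidirectional fitting relative to DMSO gave the endpoint. Underlying data: reporter mRNA from HepG2 cells carrying transiently transfected cis-regulated reporter constructs, harvested 24 h after dosing and analyzed by RT-PCR and capillary electrophoresis.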

[12] = molecular target: Transcriptional activator Myb (Homo sapiens) (UniProt P10242); experiment: ATG_Myb_CIS: Attagene CIS-FACTORIAL HepG2 Assay for human Myeloblastosis (Myb) Proto-Oncogene Transcription Factor (AID 2282986); details: HepG2 Attagene CIS-FACTORIAL Myb reporter transcription; actives raise or lower the signal
Procedure, shortened: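 Steps: transfect HepG2 with cis-regulated reporter units; dose with chemical for 24 h; isolate RNA, reverse-transcribe, PCR-amplify and FAM-label reporter sequences; digest with HpaI; resolve by capillary electrophoresis. Activity fitted in both directions relative to DMSO.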

[13] = molecular target: Nuclear respiratory factor 1 (Homo sapiens) (UniProt Q16656); experiment: ATG_NRF1_CIS: Attagene CIS-FACTORIAL HepG2 Assay for human Nuclear Respiratory Factor 1 (NRF1) Orphan Gene (AID 2282987); details: HepG2 NRF1 cis-element reporter, Attagene multiplex; actives raise or lower the signal
Procedure, shortened: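 Fluorescence intensity of labelled reporter cDNA fragments, resolved by capillary electrophoresis, served as readout for NRF1 cis-element activity. Transiently transfected HepG2 cells were dosed for 24 hours; activity in either direction was fitted against DMSO negative control.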

[14] = ATG_NFI_CIS: Attagene CIS-FACTORIAL HepG2 Assay for human Nuclear Factor I (NFI) (AID 2282989); details: HepG2 cis-regulatory reporter, NFI response element transcription; actives raise or lower the signal
Procedure, shortened: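 Cells: human liver HepG2, transiently transfected with promoter-regulated reporter transcription units. Exposure 24 h. Detection: fluorescent RT-PCR products separated by capillary electrophoresis, normalised to DMSO negative control.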

[15] = molecular target: Myc proto-oncogene protein (Homo sapiens) (UniProt P01106); experiment: ATG_Myc_CIS: Attagene CIS-FACTORIAL HepG2 Assay for human Myelocytomatosis (Myc) Proto-Oncogene Transcription Factor (AID 2282990); details: HepG2, Attagene cis-reporter transcription factor activity; actives raise or lower the signal
Procedure, shortened: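 Transiently transfected HepG2 cells bearing cis-promoter reporter units for endogenous transcription factors; 24 h exposure. Reporter mRNA measured by RT-PCR, 6-FAM primer extension, HpaI cut and capillary electrophoresis; bidirectional fit relative to DMSO.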

[16] = ATG_NRF2_ARE_CIS: Attagene CIS-FACTORIAL HepG2 Assay for human Nuclear Factor Erythroid 2 Related Factor 2 (NFR2) response to Antioxidant Response Elements (ARE) (AID 2282992); details: HepG2 Attagene ARE/NRF2 reporter, transcription factor activity; actives raise or lower the signal
Procedure, shortened: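 Fluorescence intensity of reporter-specific cDNA fragments, separated by capillary electrophoresis, reflects mRNA induction in transfected HepG2 cells at 24 h. Activity is fitted bidirectionally, DMSO serving as baseline.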

[17] = ATG_Oct_MLP_CIS: Attagene CIS-FACTORIAL HepG2 Assay for human Octamer-Binding Transcription Factor (Oct) (AID 2282993); details: HepG2 Attagene cis-factorial Oct reporter, mRNA; actives raise or lower the signal
Procedure, shortened: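 HepG2, transient MRTU transfection, cis promoter elements; 24 h dosing; RT-PCR/CE fluorescence read-out of reporter mRNA; fit both directions vs DMSO.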

[18] = molecular target: Cellular tumor antigen p53 (Homo sapiens) (UniProt P04637); experiment: ATG_p53_CIS: Attagene CIS-FACTORIAL HepG2 Assay for human p53 Transcription Factor (AID 2282994); details: HepG2 p53 cis-element reporter, Attagene mRNA; actives raise or lower the signal
Procedure, shortened: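 Transiently transfected HepG2 (multiple cis reporter transcription units); exposure 24 h; reporter RNA via RT-PCR, 6-FAM extension, 2 h HpaI digest at 37 C, CE detection; DMSO baseline.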

[19] = molecular target: Nuclear receptor subfamily 1 group I member 2 (Homo sapiens) (UniProt O75469); experiment: ATG_PXR_TRANS: Attagene TRANS-FACTORIAL HepG2 Assay for human Pregnane X Receptor (PXR) (AID 2283008; active = hit-call score of the fitted dose curve at least 0.9, where 1 is the maximum)
Procedure, shortened: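 Transient HepG2 transfectants carrying multiplexed reporter transcription units; PXR activity read through a Gal4 chimera. 24 h exposure. RT-PCR/CE fluorescence; upward curve fit referenced to DMSO.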

[20] = ATG_XTT_Cytotoxicity: Cytotoxicity Assessment in the Attagene TRANS-FACTORIAL HepG2 Assay (AID 2283584; active = hit-call score of the fitted dose curve at least 0.9, where 1 is the maximum)
Procedure, shortened: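 HepG2 cells transiently transfected with GAL4-UAS multiple reporter units, dosed 24 h; cytotoxicity read by XTT as loss of signal versus DMSO baseline.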

Measured: outcome

Sequence of Hypoxia-inducible factor 1-alpha (Homo sapiens) (Q16665 whole entry, looked up): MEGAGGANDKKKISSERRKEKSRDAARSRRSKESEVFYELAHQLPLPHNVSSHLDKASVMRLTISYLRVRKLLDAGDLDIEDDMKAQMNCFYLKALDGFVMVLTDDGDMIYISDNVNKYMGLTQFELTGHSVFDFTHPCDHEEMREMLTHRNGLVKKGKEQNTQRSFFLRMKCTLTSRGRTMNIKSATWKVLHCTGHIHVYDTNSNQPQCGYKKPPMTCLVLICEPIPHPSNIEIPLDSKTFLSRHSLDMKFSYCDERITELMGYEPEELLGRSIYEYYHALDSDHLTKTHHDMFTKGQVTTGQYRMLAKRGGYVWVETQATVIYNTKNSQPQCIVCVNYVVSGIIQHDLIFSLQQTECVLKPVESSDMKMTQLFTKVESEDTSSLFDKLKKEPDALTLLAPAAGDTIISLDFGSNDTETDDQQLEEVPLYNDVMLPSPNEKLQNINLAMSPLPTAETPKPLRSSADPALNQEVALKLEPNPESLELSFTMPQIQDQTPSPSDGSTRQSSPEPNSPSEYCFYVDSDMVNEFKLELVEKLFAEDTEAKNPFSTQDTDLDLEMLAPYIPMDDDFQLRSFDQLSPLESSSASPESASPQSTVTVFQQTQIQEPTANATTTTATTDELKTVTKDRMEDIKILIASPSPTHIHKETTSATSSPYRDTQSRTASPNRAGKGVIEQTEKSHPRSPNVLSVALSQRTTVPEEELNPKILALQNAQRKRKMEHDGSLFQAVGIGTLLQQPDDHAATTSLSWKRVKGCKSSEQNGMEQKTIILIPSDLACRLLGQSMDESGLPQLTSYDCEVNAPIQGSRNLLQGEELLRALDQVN
Sequence of Heat shock factor protein 1 (Homo sapiens) (Q00613 whole entry, looked up, the tested form may be a part): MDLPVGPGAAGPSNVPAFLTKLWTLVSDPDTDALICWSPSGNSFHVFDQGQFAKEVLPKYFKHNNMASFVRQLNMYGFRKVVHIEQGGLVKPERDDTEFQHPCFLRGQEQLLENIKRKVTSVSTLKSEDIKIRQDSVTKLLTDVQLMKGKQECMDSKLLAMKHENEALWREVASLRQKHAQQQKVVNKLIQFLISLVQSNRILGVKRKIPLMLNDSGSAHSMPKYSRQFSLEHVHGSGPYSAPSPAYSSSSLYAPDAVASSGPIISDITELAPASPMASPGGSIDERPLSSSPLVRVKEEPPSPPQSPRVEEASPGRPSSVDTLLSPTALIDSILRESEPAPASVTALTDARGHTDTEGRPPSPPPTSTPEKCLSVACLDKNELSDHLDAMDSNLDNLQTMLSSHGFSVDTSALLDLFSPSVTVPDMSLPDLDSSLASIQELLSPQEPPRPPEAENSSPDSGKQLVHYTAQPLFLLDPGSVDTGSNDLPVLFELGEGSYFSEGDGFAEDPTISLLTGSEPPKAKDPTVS
Sequence of Nuclear respiratory factor 1 (Homo sapiens) (Q16656 whole entry, looked up, the tested form may be a part): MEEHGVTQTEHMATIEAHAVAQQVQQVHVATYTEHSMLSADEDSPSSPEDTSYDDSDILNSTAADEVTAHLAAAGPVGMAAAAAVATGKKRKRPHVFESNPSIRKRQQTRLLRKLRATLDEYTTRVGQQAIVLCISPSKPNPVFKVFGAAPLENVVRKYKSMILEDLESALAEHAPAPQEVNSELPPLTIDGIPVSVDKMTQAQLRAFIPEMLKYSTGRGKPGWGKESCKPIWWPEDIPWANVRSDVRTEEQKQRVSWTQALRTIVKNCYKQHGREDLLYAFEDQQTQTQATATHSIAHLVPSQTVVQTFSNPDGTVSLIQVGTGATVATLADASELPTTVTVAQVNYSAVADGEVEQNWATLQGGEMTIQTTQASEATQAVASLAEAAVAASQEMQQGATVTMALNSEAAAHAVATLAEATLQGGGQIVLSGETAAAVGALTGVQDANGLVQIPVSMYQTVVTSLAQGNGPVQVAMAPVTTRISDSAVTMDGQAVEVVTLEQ
Sequence of Transcriptional activator Myb (Homo sapiens) (P10242 whole entry, looked up): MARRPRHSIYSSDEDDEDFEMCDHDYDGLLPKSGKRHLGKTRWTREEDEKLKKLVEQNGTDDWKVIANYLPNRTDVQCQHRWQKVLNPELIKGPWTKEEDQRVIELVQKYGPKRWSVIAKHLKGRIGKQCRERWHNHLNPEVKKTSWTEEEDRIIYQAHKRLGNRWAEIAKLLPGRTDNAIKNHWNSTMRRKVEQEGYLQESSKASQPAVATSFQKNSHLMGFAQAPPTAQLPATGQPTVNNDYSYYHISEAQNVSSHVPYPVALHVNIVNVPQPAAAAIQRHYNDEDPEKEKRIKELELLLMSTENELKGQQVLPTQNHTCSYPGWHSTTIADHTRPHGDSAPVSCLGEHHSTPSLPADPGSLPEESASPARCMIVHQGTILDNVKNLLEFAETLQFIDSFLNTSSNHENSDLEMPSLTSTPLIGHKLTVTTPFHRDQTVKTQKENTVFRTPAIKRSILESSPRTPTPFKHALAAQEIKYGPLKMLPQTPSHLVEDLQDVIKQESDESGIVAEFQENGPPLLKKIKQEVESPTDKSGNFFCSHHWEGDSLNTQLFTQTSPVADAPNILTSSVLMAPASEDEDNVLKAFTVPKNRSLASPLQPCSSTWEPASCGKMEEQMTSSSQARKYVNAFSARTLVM
Sequence of Transcription factor E2F1 (Homo sapiens) (Q01094 whole entry, looked up): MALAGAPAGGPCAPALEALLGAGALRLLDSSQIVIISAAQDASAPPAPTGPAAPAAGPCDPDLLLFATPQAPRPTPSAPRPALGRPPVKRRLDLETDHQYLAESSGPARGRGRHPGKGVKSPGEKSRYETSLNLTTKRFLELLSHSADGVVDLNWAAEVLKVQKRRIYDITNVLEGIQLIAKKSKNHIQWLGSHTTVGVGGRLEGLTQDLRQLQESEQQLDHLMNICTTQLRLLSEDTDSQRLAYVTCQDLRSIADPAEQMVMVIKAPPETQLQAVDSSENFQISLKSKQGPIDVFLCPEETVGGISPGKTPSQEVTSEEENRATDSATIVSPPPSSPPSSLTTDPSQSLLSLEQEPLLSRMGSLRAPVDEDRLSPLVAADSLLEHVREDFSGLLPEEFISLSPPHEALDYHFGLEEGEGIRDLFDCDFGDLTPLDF
Sequence of Myc proto-oncogene protein (Homo sapiens) (P01106 whole entry, looked up): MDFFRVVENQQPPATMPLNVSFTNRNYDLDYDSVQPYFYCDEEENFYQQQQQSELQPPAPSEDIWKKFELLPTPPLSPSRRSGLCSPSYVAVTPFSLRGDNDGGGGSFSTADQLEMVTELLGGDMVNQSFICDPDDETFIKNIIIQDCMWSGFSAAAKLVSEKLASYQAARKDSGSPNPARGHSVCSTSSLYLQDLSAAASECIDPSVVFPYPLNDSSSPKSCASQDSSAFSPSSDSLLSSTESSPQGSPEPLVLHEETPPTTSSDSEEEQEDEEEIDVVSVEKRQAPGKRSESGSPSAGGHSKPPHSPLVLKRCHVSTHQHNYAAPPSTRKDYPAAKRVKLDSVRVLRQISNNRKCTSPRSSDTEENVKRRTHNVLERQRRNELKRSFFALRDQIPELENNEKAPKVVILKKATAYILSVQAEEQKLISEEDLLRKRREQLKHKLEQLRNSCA
Sequence of Nuclear receptor subfamily 1 group I member 2 (Homo sapiens) (O75469 whole entry, looked up, the tested form may be a part): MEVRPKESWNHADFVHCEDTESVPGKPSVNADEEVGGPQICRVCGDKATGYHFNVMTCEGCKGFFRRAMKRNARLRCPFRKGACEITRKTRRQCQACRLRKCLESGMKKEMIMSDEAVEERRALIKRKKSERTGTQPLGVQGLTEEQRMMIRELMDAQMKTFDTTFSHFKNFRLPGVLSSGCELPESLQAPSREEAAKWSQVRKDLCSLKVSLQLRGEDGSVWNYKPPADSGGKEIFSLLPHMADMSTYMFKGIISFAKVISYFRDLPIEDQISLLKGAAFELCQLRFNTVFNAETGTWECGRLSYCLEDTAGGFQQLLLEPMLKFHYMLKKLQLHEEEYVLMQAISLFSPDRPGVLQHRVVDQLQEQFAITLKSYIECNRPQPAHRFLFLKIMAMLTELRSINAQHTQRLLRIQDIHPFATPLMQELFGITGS
Sequence of Cellular tumor antigen p53 (Homo sapiens) (P04637 whole entry, looked up): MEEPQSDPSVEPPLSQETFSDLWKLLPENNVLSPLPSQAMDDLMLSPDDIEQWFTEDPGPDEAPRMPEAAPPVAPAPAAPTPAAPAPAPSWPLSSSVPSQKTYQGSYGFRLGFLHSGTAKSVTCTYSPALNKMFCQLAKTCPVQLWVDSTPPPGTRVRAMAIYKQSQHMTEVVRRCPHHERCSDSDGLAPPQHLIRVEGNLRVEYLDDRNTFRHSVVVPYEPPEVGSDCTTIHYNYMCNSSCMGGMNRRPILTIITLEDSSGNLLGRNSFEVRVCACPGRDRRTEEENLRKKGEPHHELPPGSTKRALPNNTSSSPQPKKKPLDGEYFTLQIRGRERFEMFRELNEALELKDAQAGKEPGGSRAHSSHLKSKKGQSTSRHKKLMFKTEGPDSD
Sequence of Hepatocyte nuclear factor 6 (Homo sapiens) (Q9UBC0 whole entry, looked up, the tested form may be a part): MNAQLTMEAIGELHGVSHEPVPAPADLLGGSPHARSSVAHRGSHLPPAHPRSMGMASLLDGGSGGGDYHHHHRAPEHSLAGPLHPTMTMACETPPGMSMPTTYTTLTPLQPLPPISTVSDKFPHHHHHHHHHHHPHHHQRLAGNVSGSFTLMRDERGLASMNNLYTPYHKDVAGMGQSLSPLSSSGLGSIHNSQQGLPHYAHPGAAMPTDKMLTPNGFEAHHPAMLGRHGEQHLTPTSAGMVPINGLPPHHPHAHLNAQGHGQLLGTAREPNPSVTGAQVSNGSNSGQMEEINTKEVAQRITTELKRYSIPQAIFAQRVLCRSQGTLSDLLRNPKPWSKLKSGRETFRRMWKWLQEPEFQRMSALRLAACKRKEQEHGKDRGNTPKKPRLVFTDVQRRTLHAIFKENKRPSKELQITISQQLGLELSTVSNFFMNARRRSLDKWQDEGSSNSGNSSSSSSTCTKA

Cc1cc(-n2nc3ccc(Cl)cc3n2)c(O)c(C(C)(C)C)c1
inactive: all assays above

CCCCC(CC)COC(=O)CS (stereo not given)
not listed: [4] | [9] | [10] | [15] | [20]
inactive: all other assays above

CNC[C@H](O)[C@@H](O)[C@H](O)[C@H](O)CO
not listed: [5] | [6] | [19]
inactive: all other assays above

O=C1NC(=O)[C@@H]2CC=CC[C@H]12
not listed: [4] | [9]
inactive: all other assays above
